Data as given in PubChem BioAssay AID1159580 (chemical genetic matrix, 2015).
Out of some 5,500 compounds screened, about 2,000 (36%) were called active. Roughly 18% stayed inconclusive and do not appear here. No stated cut-off is given here; in the data, active means normalized growth mostly below about 0.91 (no sharp cut-off); inconclusive means no clear call, values can overlap the other calls; inactive means mostly above about 0.92. This is one part of the list.

Assay: chemical genetic growth profiling, strain panel (AID 1159580);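 further: tested at 20 µM; growth read once vehicle control cultures reached saturation at 30 °C; 1 = growth at the plate median or of vehicle wells; lower values mean less growth of the strain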
Details: growth OD
[1] = S. cerevisiae deletion strains, locus YAL013W, strain DEP1, hits give low values
[2] = S. cerevisiae deletion strains, locus YBR229C, strain ROT2, hits give low values
[3] = S. cerevisiae deletion strains, locus YCL061C, strain MRC1, hits give low values
[4] = S. cerevisiae deletion strains, locus YDL101C, strain DUN1, hits give low values
[5] = S. cerevisiae deletion strains, locus YDR150W, strain NUM1, hits give low values
[6] = S. cerevisiae deletion strains, locus YEL061C, strain CIN8, hits give low values
[7] = S. cerevisiae deletion strains, locus YGR078C, strain PAC10, hits give low values
[8] = S. cerevisiae deletion strains, locus YHR030C, strain SLT2, hits give low values
[9] = S. cerevisiae deletion strains, locus YHR087W, strain rtc3, hits give low values
[10] = S. cerevisiae deletion strains, locus YJL187C, strain SWE1, hits give low values
[11] = S. cerevisiae deletion strains, locus YJR043C, strain POL32, hits give low values
[12] = S. cerevisiae deletion strains, locus YJR075W, strain HOC1, hits give low values
[13] = S. cerevisiae deletion strains, locus YLR039C, strain RIC1, hits give low values
[14] = S. cerevisiae deletion strains, locus YLR058C, strain SHM2 (second series), hits give low values
[15] = S. cerevisiae deletion strains, locus YLR085C, strain ARP6, hits give low values
[16] = S. cerevisiae deletion strains, locus YLR262C, strain YPT6, hits give low values
[17] = S. cerevisiae deletion strains, locus YML094W, strain GIM5, hits give low values
[18] = S. cerevisiae deletion strains, locus YMR219W, strain ESC1, hits give low values
[19] = S. cerevisiae deletion strains, locus YMR263W, strain SAP30, hits give low values
[20] = S. cerevisiae deletion strains, locus YNL153C, strain GIM3, hits give low values
[21] = S. cerevisiae deletion strains, locus YNL298W, strain CLA4 (second series), hits give low values
[22] = S. cerevisiae deletion strains, locus YNL322C, strain KRE1, hits give low values
[23] = S. cerevisiae deletion strains, locus YNR030W, strain Alg12, hits give low values
[24] = S. cerevisiae deletion strains, locus YOL006C, strain TOP1, hits give low values
[25] = S. cerevisiae deletion strains, locus YPL055C, strain LGE1, hits give low values
[26] = S. cerevisiae deletion strains, locus YPL241C, strain CIN2, hits give low values
[27] = S. cerevisiae deletion strains, locus YPR135W, strain CTF4, hits give low values

Measured: normalized growth

CC(=O)CS(=O)(=O)c1ccc(Cl)cc1
inactive: [1] 1.02 | [2] 1.01 | [3] 1.01 | [4] 1.01 | S. cerevisiae deletion strains, locus YDL134C, strain PPH21, hits give low values 1 | [5] 0.969 | [6] 1.02 | [7] 1 | [8] 1 | [9] 0.998 | [10] 0.995 | [11] 0.988 | [12] 0.995 | [13] 1.02 | [14] 1 | [15] 1.04 | [16] 1.03 | [17] 1.02 | [18] 1.01 | [19] 0.969 | [20] 0.995 | [21] 0.992 | [22] 1.01 | [23] 1 | [24] 1.01 | [25] 1 | [26] 1.02 | [27] 0.933 | S. cerevisiae strains, strain wild type, hits give low values 1

NC(=S)CS(=O)(=O)c1ccc(C(F)(F)F)cc1
inactive: [1] 0.977 | [2] 1.01 | [3] 1.02 | [4] 1.03 | [5] 0.998 | [6] 1.03 | [7] 1.01 | [8] 1.03 | [9] 1.01 | [10] 1.02 | [11] 1.01 | [12] 1.02 | [13] 1.09 | [14] 1.02 | [16] 1.07 | [17] 1.01 | [18] 1.02 | [19] 1.04 | S. cerevisiae deletion strains, locus YNL128W, strain TEP1, hits give low values 1.03 | [20] 1.02 | [21] 1.03 | [22] 1 | [23] 0.992 | [24] 1.23 | [25] 0.952 | [26] 1.09 | [27] 0.969
active: [15] 1.23 [resistant]
